Experiment [1] in a line: NCI Yeast Anticancer Drug Screen. Data for the rad50 strain (AID 155).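 Also: 0% = growth of vehicle-only cultures of the same strain.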 The conditions noted are these: S. cerevisiae rad50 strain growth inhibition, stronger effect = higher value. The essentials:
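Compounds were tested on a yeast strain with an engineered DNA damage repair alteration; the reported value is growth inhibition normalised to vehicle treatment.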

The nature of experiment [2]: NCI Yeast Anticancer Drug Screen. Data for the mec2-1 strain (AID 157). The conditions noted are these: S. cerevisiae mec2-1 strain, stronger effect = higher value. The essentials: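 Vehicle-treated cultures served as reference for growth inhibition of compound-exposed mec2-1 yeast.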
Experiment [3] can be described thus: NCI Yeast Anticancer Drug Screen. Data for the sgs1 mgt1 strain (AID 161).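 Also: 0% = growth of cultures given vehicle only.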 The conditions noted are these: S. cerevisiae sgs1 mgt1 strain, stronger effect = higher value. The essentials:
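Read-out: growth inhibition vs vehicle controls. Cells: mutant yeast strain deficient in DNA damage repair.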

Experiment [4] can be described thus: NCI Yeast Anticancer Drug Screen. Data for the cln2 rad14 strain (AID 165).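 Also: 0% = growth equal to vehicle treated cultures.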 The conditions noted are these: S. cerevisiae cln2 rad14 strain, stronger effect = higher value. An outline of the steps:
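Each compound was tested on cln2 rad14 yeast. Inhibition of growth was calculated against vehicle-exposed controls.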

Experiment [5] in a line: NCI Yeast Anticancer Drug Screen. Data for the bub3 strain (AID 167). The conditions noted are these: S. cerevisiae bub3 mutant strain, stronger effect = higher value. The essentials: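 Growth of a checkpoint-deficient yeast mutant is measured after compound exposure. Values represent inhibition relative to vehicle.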
A short description of experiment [6]: NCI Yeast Anticancer Drug Screen. Data for the mlh1 rad18 strain (AID 175). The conditions noted are these: S. cerevisiae mlh1 rad18 strain growth inhibition, stronger effect = higher value. An outline of the steps:
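Vehicle-treated cultures served as the reference for growth inhibition in a yeast strain carrying DNA damage repair alterations exposed to each compound.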

Setting [7] is: at 5.0 µM (retest, dose inferred, filed as 0.5).
The mark [8] stands for this setting: at 50.0 µM (retest, dose inferred, filed as 5.0).

About 79,000 compounds went through this panel and 15% of them were active in at least one assay; those are over-represented in the sample as a whole. A number with no mark means an inactive call. Activity calls are given as the source filed them. Rule as the data show it: active = growth inhibition above about 70%; inactive = the rest.

Turning to `CC1C(c2ccc3c(c2)OCO3)c2cc3c(cc2OC1N1CCOCC1)OCO3` (stereo not given), the growth inhibition is 28% in experiment [1] (setting [7]); 49% in experiment [1] (setting [8]); 21.3% in experiment [1] (at 50.0 µM); 19% in experiment [2] (setting [7]); 36% in experiment [2] (setting [8]); 7.3% in experiment [2] (at 50.0 µM). In addition, the growth inhibition in experiment [3] (setting [7]) was 17%; in experiment [3] (setting [8]) it was 38%; in experiment [3] (at 50.0 µM), -18.1%; in experiment [4] (setting [7]) it was 25%; in experiment [4] (setting [8]) it was 27%; in experiment [4] (at 50.0 µM), 3.7%. Also, the growth inhibition in experiment [5] (setting [7]) is 27%; in experiment [5] (setting [8]), 28%; in experiment [5] (at 50.0 µM), 18.7%; in experiment [6] (setting [7]), 27%; in experiment [6] (setting [8]), 46%; in experiment [6] (at 50.0 µM), 20.3%.
Turning to `NC(=S)N/N=C/c1ccc(Cl)s1`, the growth inhibition in experiment [1] (setting [7]) is -5%; in experiment [1] (setting [8]), 80% (active); in experiment [1] (at 50.0 µM), 87.2% (active); in experiment [2] (setting [7]), -8%; in experiment [2] (setting [8]), 29%; in experiment [2] (at 50.0 µM) it was 47.5%. In addition, the growth inhibition was -5% in experiment [3] (setting [7]); 36% in experiment [3] (setting [8]); 67.6% in experiment [3] (at 50.0 µM); -17% in experiment [4] (setting [7]); 9% in experiment [4] (setting [8]); 11.7% in experiment [4] (at 50.0 µM). In addition, the growth inhibition in experiment [5] (setting [7]) is -5%; in experiment [5] (setting [8]) it was 62%; in experiment [5] (at 50.0 µM) it was 57.5%; in experiment [6] (setting [7]), -6%; in experiment [6] (setting [8]), 44%; in experiment [6] (at 50.0 µM) it was 87% (active).
For `CCN(CC)C(=O)C1(OC(C)=O)CCCCC1`, the growth inhibition in experiment [1] (setting [7]) is 0%; in experiment [1] (setting [8]), 0%; in experiment [1] (at 50.0 µM), -2.4%; in experiment [2] (setting [7]) it was -21%; in experiment [2] (setting [8]), -1%; in experiment [2] (at 50.0 µM), -5.65%. In addition, the growth inhibition was 0% in experiment [3] (setting [7]); -2% in experiment [3] (setting [8]); 9.9% in experiment [3] (at 50.0 µM); 3% in experiment [4] (setting [7]); 0% in experiment [4] (setting [8]); 36.8% in experiment [4] (at 50.0 µM). The growth inhibition is -6% in experiment [5] (setting [7]); -2% in experiment [5] (setting [8]); 2.1% in experiment [5] (at 50.0 µM); 1% in experiment [6] (setting [7]); 0% in experiment [6] (setting [8]); -80.8% in experiment [6] (at 50.0 µM).
Consider `CCc1nc(N)nc(N)c1-c1ccc(NCCN)c([N+](=O)[O-])c1`, for which the growth inhibition in experiment [1] (setting [7]) was -20%; in experiment [1] (setting [8]) it was -26%; in experiment [1] (at 50.0 µM), 98.7% (active); in experiment [2] (setting [7]) it was -3%; in experiment [2] (setting [8]), 5%; in experiment [2] (at 50.0 µM) it was 98.7% (active). Also, the growth inhibition in experiment [3] (setting [7]) is -28%; in experiment [3] (setting [8]) it was -22%; in experiment [3] (at 50.0 µM) it was 98.8% (active); in experiment [4] (setting [7]), -7%; in experiment [4] (setting [8]) it was -34%; in experiment [4] (at 50.0 µM) it was 98.5% (active). Moreover, the growth inhibition in experiment [5] (setting [7]) is 2%; in experiment [5] (setting [8]) it was -28%; in experiment [5] (at 50.0 µM), 98% (active); in experiment [6] (setting [7]), -31%; in experiment [6] (setting [8]), -40%; in experiment [6] (at 50.0 µM) it was 98.9% (active).
Turning to `COc1c2occc2c(OC)c2c(C)c(C(=O)OCCN3CCOCC3)oc12`, the growth inhibition was -1% in experiment [1] (setting [7]); 31% in experiment [1] (setting [8]); 64% in experiment [1] (at 50.0 µM); -3% in experiment [2] (setting [7]); 5% in experiment [2] (setting [8]); 50.3% in experiment [2] (at 50.0 µM). Besides, the growth inhibition was -4% in experiment [3] (setting [7]); 43% in experiment [3] (setting [8]); 28.1% in experiment [3] (at 50.0 µM); -4% in experiment [4] (setting [7]); 2% in experiment [4] (setting [8]); 19.4% in experiment [4] (at 50.0 µM). The growth inhibition in experiment [5] (setting [7]) was 1%; in experiment [5] (setting [8]), 56%; in experiment [5] (at 50.0 µM), 58.1%; in experiment [6] (setting [7]), -5%; in experiment [6] (setting [8]) it was 54%; in experiment [6] (at 50.0 µM), 66.2%.
Take `CS(=O)(=O)c1nc(Cl)c(Cl)c(C#N)c1Cl`: the growth inhibition in experiment [1] (setting [7]) was 50%; in experiment [1] (setting [8]), 99% (active); in experiment [1] (at 50.0 µM), 98.3% (active); in experiment [2] (setting [7]), 76% (active); in experiment [2] (setting [8]), 99% (active); in experiment [2] (at 50.0 µM), 98.9% (active). The growth inhibition in experiment [3] (setting [7]) is 66%; in experiment [3] (setting [8]) it was 99% (active); in experiment [3] (at 50.0 µM), 99.2% (active); in experiment [4] (setting [7]) it was 23%; in experiment [4] (setting [8]), 99% (active); in experiment [4] (at 50.0 µM), 84.5% (active). Also, the growth inhibition was 88% (active) in experiment [5] (setting [7]); 99% (active) in experiment [5] (setting [8]); 99.2% (active) in experiment [5] (at 50.0 µM); 85% (active) in experiment [6] (setting [7]); 99% (active) in experiment [6] (setting [8]); 99% (active) in experiment [6] (at 50.0 µM).
With `CCCCSc1n[nH]c(=O)nc1SC`, the growth inhibition in experiment [1] (setting [7]) was -142%; in experiment [1] (setting [8]) it was 88% (active); in experiment [1] (at 50.0 µM), 47.1%; in experiment [2] (setting [7]) it was -63%; in experiment [2] (setting [8]) it was 79% (active); in experiment [2] (at 50.0 µM), 48.6%. The growth inhibition in experiment [3] (setting [7]) is -57%; in experiment [3] (setting [8]), 83% (active); in experiment [3] (at 50.0 µM) it was 46.5%; in experiment [4] (setting [7]), -56%; in experiment [4] (setting [8]) it was 90% (active); in experiment [4] (at 50.0 µM) it was 73.8% (active). Moreover, the growth inhibition in experiment [5] (setting [7]) was -64%; in experiment [5] (setting [8]), 87% (active); in experiment [5] (at 50.0 µM), 52.4%; in experiment [6] (setting [7]), -114%; in experiment [6] (setting [8]), 94% (active); in experiment [6] (at 50.0 µM) it was 50.9%.
Turning to `O=Nc1c(O)ccc2ccccc12.[Fe].[Na+]`, the growth inhibition in experiment [1] (setting [7]) is 7%; in experiment [1] (setting [8]), 97% (active); in experiment [1] (at 50.0 µM), 97.2% (active); in experiment [2] (setting [7]), 14%; in experiment [2] (setting [8]), 98% (active); in experiment [2] (at 50.0 µM) it was 97.7% (active). The growth inhibition was 8% in experiment [3] (setting [7]); 98% (active) in experiment [3] (setting [8]); 98.5% (active) in experiment [3] (at 50.0 µM); -2% in experiment [4] (setting [7]); 96% (active) in experiment [4] (setting [8]); 96.6% (active) in experiment [4] (at 50.0 µM). The growth inhibition in experiment [5] (setting [7]) is 13%; in experiment [5] (setting [8]), 98% (active); in experiment [5] (at 50.0 µM), 97.6% (active); in experiment [6] (setting [7]) it was 4%; in experiment [6] (setting [8]) it was 97% (active); in experiment [6] (at 50.0 µM), 96.2% (active).
As to `Cc1c2ccncc2cc2c3ccccc3n(C)c12`, the growth inhibition was -23% in experiment [1] (setting [7]); 97% (active) in experiment [1] (setting [8]); 99% (active) in experiment [1] (at 50.0 µM); -58% in experiment [2] (setting [7]); 97% (active) in experiment [2] (setting [8]); 98.7% (active) in experiment [2] (at 50.0 µM). Also, the growth inhibition in experiment [3] (setting [7]) is -45%; in experiment [3] (setting [8]), 97% (active); in experiment [3] (at 50.0 µM) it was 98.7% (active); in experiment [4] (setting [7]), -50%; in experiment [4] (setting [8]) it was 98% (active); in experiment [4] (at 50.0 µM), 98.2% (active). Further, the growth inhibition in experiment [5] (setting [7]) is -63%; in experiment [5] (setting [8]) it was 98% (active); in experiment [5] (at 50.0 µM) it was 98.8% (active); in experiment [6] (setting [7]) it was -95%; in experiment [6] (setting [8]), 97% (active); in experiment [6] (at 50.0 µM), 99.2% (active).
On to `CC1CCN(CCC(=O)c2cccc(O)c2)CC1`, for which the growth inhibition in experiment [1] (setting [7]) is 4%; in experiment [1] (setting [8]) it was 57%; in experiment [1] (at 50.0 µM) it was 48.5%; in experiment [2] (setting [7]) it was -5%; in experiment [2] (setting [8]), 44%; in experiment [2] (at 50.0 µM), 36.3%. The growth inhibition in experiment [3] (setting [7]) is 2%; in experiment [3] (setting [8]), 48%; in experiment [3] (at 50.0 µM), 29.8%; in experiment [4] (setting [7]), -2%; in experiment [4] (setting [8]) it was 26%; in experiment [4] (at 50.0 µM), 21.1%. Besides, the growth inhibition in experiment [5] (setting [7]) is -16%; in experiment [5] (setting [8]) it was 39%; in experiment [5] (at 50.0 µM), 15.5%; in experiment [6] (setting [7]) it was 10%; in experiment [6] (setting [8]), 77% (active); in experiment [6] (at 50.0 µM), 65.8%.

(Values after PubChem BioAssay (NCI).)
